Experimental data: ChEMBL document CHEMBL3988442, “University of Dundee, Small-Polar-MMV Screening Library” (2021)
Where “and” joins values, the source holds several entries; their conditions need not be identical. Equal values may be shown once. For some of these results: Results with a measured potency or affinity are listed apart.

Tests used:
Design in all cases: scale not given: direction of the effect not stated beside the values
[1] = molecular target: Protein translocase subunit SecA (Escherichia coli (strain K12)) (UniProt P10408); test: Assay to Identify E. coli SecA ATPase Inhibitors; assay type: functional; details: 30 µM
Protein translocase subunit SecA (Escherichia coli (strain K12)), sequence (P10408 whole entry): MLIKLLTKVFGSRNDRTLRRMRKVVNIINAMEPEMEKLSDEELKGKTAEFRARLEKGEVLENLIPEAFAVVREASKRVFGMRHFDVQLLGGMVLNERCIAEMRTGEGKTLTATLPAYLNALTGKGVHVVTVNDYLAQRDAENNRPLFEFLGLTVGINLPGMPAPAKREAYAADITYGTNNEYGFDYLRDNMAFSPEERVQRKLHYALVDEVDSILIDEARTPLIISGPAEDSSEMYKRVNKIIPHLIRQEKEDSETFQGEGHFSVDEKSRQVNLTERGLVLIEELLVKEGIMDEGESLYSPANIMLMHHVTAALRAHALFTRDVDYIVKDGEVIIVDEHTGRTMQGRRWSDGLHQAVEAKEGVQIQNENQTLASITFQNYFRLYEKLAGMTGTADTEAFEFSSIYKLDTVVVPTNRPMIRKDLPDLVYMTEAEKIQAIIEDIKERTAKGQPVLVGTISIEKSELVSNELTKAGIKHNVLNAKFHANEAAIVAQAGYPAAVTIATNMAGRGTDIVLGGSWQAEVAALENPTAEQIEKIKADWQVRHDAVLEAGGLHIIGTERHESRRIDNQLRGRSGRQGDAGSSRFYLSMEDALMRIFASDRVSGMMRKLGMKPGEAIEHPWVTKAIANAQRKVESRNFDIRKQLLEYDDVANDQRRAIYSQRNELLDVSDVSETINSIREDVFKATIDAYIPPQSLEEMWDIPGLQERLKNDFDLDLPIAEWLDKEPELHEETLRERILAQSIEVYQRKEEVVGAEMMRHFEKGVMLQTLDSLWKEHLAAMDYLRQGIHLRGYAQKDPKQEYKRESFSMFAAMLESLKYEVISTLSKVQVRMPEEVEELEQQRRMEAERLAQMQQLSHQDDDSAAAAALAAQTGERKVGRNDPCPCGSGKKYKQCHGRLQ

[2] = molecular target: T1, Ubiquitin-activating enzyme e1, putative (Leishmania donovani (strain BPK282A1)) (UniProt E9BSI1); test: Leishmania donovani Ubiquitin Activating Enzyme (LdE1); assay type: functional; details: 30 µM
T1 sequence (whole entry): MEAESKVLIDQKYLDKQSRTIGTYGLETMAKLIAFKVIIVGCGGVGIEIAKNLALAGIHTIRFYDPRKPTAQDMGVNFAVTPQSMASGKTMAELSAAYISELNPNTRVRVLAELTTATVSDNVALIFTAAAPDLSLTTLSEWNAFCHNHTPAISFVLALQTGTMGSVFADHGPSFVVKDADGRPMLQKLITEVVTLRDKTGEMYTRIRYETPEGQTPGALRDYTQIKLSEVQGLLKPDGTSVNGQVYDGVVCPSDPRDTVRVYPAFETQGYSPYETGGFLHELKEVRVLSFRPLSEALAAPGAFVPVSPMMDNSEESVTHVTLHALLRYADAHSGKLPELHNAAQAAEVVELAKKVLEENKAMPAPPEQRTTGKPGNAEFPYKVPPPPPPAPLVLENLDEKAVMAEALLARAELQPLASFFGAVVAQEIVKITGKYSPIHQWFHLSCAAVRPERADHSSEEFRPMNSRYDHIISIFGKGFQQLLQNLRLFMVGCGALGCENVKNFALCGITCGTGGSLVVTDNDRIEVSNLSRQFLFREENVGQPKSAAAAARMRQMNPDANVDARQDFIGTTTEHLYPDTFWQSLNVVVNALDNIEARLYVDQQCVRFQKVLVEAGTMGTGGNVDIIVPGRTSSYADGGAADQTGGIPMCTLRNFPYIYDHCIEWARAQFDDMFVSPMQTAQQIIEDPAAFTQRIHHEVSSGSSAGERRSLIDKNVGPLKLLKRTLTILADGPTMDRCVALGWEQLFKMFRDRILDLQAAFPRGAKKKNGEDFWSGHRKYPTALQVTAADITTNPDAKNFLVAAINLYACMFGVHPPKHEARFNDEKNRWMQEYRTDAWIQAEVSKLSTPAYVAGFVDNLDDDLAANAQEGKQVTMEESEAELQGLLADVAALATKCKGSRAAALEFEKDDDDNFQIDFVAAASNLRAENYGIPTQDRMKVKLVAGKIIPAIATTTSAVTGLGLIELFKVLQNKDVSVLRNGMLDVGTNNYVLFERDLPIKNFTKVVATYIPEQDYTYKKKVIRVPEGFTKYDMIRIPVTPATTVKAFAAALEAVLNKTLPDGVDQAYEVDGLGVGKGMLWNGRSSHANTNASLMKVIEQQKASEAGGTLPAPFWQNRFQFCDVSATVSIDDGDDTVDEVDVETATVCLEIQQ

[3] = molecular target: AMP-activated protein kinase, AMPK (Homo sapiens) (UniProt P54646+O43741+P54619+Q9UGJ0+Q9Y478+Q13131+Q9UGI9); test: AMP-dependent Kinase enzyme assay. An in vitro enzyme assay that detects ADP turnover that is directly proportional to AMPK activity. This uses naive AMPK that is activated during the assay with MK-8722; assay type: functional; details: 30 µM
[4] = molecular target: Sialic acid-binding Ig-like lectin 9 (Homo sapiens) (UniProt Q9Y336); test: Hs-Siglec9 ALPHAscreen SOP 20170721; details: 10 µM
Sialic acid-binding Ig-like lectin 9 (Homo sapiens), sequence (Q9Y336 whole entry): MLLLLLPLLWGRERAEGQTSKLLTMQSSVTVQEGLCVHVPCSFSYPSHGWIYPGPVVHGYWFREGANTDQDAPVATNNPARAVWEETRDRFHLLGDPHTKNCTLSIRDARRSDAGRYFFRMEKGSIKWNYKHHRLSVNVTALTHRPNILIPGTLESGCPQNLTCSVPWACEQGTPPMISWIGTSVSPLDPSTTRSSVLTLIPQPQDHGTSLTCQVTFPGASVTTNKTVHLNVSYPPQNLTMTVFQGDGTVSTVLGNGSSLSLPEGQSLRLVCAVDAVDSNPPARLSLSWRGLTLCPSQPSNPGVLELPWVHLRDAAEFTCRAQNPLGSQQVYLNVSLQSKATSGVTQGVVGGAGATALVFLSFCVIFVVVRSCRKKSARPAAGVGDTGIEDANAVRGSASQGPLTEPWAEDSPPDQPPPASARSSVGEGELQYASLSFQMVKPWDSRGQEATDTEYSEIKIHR

Trypanosoma cruzi = test: Trypanosoma cruzi phosphomannomutase and mannose-1-phosphate guanylyltransferase assay; assay type: functional; details: 10 µM
[5] = molecular target: T2, Arginase-2, mitochondrial (Homo sapiens) (UniProt P78540); test: in vitro enzyme assay to detect the production of urea directly proportional to the activity of Arginase II; assay type: functional; details: 33.3 µM; note: in the data most compounds retested in dose-response had high values
T2 sequence (whole entry): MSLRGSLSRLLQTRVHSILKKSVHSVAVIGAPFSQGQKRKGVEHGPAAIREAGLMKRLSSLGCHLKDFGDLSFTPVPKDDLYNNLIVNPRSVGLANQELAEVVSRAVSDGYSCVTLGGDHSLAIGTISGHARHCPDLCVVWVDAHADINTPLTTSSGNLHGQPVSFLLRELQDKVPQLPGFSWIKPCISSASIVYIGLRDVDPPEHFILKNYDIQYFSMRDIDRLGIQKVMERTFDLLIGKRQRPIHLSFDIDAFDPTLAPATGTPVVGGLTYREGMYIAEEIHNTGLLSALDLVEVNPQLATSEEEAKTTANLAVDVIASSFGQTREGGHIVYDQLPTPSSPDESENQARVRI

[6] = molecular target: T3, Proteasome subunit beta (Trypanosoma cruzi) (UniProt O96673); test: Trypanosoma cruzi proteasome chymotrypsin-like activity (TcProtChymo) assay.; note: in the data most compounds retested in dose-response had high values; assay type: functional; details: 9.37 µM
T3 sequence (whole entry): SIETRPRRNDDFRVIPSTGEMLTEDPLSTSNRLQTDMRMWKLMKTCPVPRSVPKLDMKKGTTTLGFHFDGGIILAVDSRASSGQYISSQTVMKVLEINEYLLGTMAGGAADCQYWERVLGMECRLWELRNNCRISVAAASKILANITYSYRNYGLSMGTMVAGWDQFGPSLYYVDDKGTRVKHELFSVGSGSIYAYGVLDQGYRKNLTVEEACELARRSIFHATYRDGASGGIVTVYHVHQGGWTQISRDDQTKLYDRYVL

Homo sapiens = species on record: Homo sapiens; test: To identify inhibition of the IFN signalling (Jak-Stat) pathway via expression of an eGFP reporter gene under the control of an IFN-stimulated response element (ISRE) containing MxA promoter.; assay type: functional; details: 30 µM
[7] = molecular target: T4, Tyrosyl-tRNA synthetase, putative (Trypanosoma cruzi (strain CL Brener)) (UniProt Q4DSP6); test: Trypanosoma cruzi tyrosyl tRNA synthetase (TcYRS) _High Tyrosine SOP; assay type: functional; details: 30 µM; note: in the data most compounds retested in dose-response had high values
T4 sequence (whole entry): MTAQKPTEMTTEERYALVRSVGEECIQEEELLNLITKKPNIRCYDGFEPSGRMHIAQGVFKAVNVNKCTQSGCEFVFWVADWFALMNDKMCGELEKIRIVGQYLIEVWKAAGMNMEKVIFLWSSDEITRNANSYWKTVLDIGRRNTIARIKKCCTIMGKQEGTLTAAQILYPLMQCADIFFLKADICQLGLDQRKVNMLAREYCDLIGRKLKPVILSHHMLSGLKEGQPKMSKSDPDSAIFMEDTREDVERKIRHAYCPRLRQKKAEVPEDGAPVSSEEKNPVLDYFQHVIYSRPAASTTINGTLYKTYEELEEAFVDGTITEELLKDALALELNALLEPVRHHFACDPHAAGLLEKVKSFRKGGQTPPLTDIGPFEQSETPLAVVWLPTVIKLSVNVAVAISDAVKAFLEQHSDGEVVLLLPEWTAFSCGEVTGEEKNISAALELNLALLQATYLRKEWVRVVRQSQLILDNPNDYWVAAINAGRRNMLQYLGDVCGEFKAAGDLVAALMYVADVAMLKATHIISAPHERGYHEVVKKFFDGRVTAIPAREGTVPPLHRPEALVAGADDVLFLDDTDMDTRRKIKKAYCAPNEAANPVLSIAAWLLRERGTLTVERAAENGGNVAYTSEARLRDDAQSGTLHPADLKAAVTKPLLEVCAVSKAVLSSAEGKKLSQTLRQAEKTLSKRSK

[8] = molecular target: T4, Tyrosyl-tRNA synthetase, putative (Trypanosoma cruzi (strain CL Brener)); test: Trypanosoma cruzi tyrosyl tRNA synthetase (TcYRS) SOP; assay type: functional; details: 30 µM
[9] = molecular target: Chromo domain-containing protein 1 (Saccharomyces cerevisiae (strain ATCC 204508 / S288c) (Baker's yeast)) (UniProt P32657); test: ScCHD-1 Enzyme Inhibition Assay; assay type: functional; details: 30 µM; note: in the data most compounds retested in dose-response had high values
Chromo domain-containing protein 1 (Saccharomyces cerevisiae (strain ATCC 204508 / S288c) (Baker's yeast)), sequence (P32657 whole entry, the tested form may be a part): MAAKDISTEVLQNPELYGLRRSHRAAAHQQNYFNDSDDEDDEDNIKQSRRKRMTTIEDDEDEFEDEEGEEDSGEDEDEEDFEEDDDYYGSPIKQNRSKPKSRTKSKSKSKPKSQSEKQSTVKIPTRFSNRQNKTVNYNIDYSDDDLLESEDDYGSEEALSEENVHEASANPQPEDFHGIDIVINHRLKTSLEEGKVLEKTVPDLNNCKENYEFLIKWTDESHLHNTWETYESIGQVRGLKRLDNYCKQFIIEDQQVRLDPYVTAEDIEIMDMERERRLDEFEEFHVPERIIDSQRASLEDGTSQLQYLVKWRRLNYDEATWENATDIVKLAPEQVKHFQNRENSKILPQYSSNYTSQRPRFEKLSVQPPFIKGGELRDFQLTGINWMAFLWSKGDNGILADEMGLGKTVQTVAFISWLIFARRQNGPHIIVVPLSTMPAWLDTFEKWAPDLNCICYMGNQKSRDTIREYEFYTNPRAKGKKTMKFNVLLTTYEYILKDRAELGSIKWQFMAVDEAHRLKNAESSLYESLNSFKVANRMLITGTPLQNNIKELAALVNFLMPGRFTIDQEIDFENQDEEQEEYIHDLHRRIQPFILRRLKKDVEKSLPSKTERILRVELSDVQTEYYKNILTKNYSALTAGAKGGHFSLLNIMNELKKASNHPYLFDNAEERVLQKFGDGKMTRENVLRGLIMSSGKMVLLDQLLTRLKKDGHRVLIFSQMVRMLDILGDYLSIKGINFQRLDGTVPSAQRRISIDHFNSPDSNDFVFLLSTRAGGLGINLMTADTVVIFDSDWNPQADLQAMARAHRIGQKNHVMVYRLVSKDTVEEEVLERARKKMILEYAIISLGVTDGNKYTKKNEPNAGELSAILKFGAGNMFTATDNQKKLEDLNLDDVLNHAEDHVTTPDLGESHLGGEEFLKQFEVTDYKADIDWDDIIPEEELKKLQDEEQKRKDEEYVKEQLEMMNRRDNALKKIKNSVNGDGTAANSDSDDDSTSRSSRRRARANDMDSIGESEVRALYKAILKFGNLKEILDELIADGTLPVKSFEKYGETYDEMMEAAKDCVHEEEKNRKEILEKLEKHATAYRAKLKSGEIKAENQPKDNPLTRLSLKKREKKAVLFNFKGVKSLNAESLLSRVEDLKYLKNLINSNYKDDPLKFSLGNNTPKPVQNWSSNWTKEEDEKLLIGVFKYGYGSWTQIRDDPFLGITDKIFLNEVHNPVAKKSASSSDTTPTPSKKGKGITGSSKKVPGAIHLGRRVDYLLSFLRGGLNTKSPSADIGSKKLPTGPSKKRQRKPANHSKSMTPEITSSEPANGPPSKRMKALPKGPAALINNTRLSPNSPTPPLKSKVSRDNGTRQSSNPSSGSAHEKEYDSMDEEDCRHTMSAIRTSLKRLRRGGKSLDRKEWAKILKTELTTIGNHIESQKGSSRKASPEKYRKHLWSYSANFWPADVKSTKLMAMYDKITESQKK

N/A = test: Trypanosoma cruzi proteasome luciferase counter-screen; assay type: functional; details: 9.37 µM

Compound | Percent Effect [1] [%] | Percent Effect [2] [%] | Percent Effect [3] [%] | Percent Effect [4] [%] | Percent Effect (Trypanosoma cruzi) [%] | Percent Effect [5] [%] | Percent Effect [6] [%] | Percent Effect (Homo sapiens) [%] | Percent Effect [7] [%] | Percent Effect [8] [%] | Percent Effect [9] [%] | Percent Effect (N/A)
CN(C)Cc1nn(C)c2c1CCN(S(=O)(=O)c1cccs1)C2 | -0.0797 | 13 | 2.64 | -2.7 | 1.48 | 3.23 | 5.57 | 14.8 | 8.47 | 8.97 | -7.57 | –
CN(C)c1ncc(CN2CCC(c3nnsc3S(C)(=O)=O)CC2)cn1 | -2.31 | -1.35 | 11.6 | -0.17 | -3.36 | 0.232 | 4.37 | 12.1 | 3.23 | 1.3 | -9.61 | –
CN(C)C(=O)Cc1nc(CN2CCn3c(nnc3C3CC3)C2)cs1 | -3.93 | 16.2 | 2.91 | 3.53 | 2.14 | -2.4 | 10.8 | 7.25 | 5.94 | 15.8 | -2.27 | –
Cc1ccc(C(=O)NCCCNS(C)(=O)=O)cc1-n1cccc1 | -3.12 | 13.2 | 12.3 | -1.07 | 3.99 | 9.47 | 15.2 | 9.99 | 6.38 | 10.4 | -5.78 | –
CNS(=O)(=O)Cc1ccc(CNc2cncc(-n3cccn3)n2)cc1 | -1.63 | 18.2 | 3.34 | 6.42 | 5.24 | 0 | – | 18.8 | 7.77 | 24.4 | -12.2 | 16.1% and 14.8%
